Test results published in ChEMBL document CHEMBL2218924, “A broad activity screen in support of a chemogenomic map for kinase signalling research and drug discovery” (Biochem J, 2013).

molecular target: Rho-associated protein kinase 1 (Homo sapiens) (UniProt Q13464); details: at 10 µM
Sequence (Q13464 2-1354 limits assumed): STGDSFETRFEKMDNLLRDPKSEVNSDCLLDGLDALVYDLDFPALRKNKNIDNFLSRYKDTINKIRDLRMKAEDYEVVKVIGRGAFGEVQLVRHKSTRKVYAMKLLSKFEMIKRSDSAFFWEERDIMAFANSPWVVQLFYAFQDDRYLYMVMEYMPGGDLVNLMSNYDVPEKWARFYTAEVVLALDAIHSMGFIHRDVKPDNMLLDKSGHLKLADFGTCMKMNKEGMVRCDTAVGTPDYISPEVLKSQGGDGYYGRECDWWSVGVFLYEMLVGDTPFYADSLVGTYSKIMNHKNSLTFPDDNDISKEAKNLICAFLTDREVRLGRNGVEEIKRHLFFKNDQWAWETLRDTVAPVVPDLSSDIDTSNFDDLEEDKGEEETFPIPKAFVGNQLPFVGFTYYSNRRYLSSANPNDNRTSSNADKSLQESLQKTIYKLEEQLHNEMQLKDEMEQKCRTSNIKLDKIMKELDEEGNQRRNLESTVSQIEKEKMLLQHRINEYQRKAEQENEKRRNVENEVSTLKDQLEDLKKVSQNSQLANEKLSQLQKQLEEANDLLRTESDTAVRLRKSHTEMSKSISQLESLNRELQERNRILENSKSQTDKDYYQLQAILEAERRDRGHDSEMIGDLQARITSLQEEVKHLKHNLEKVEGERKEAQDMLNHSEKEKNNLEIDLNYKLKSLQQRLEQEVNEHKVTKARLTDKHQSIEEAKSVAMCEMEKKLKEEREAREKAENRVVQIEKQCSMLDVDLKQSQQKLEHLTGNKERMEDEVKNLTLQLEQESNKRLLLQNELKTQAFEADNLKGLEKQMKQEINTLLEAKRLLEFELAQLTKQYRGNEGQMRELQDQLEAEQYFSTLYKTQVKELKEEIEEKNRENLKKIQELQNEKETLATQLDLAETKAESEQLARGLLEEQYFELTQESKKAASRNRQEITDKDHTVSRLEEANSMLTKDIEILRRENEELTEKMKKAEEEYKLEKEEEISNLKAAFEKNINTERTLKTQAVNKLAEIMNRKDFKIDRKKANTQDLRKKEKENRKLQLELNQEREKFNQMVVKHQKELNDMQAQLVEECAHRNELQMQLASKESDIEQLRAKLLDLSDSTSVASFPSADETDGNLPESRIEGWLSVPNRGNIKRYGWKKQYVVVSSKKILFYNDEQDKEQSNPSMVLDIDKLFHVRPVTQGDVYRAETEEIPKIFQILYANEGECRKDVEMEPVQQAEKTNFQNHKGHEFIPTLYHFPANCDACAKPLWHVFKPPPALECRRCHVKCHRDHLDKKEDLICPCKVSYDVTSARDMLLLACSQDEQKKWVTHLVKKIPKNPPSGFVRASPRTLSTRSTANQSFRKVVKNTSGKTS

Row | SMILES | residual activity
1 | CSc1nc(-c2ccc(F)cc2)c(-c2ccnc(NC(C)c3ccccc3)c2)[nH]1 (centres undefined) | 96%
2 | O=C(c1cc2cc(O)ccc2[nH]1)c1cc2cc(O)ccc2[nH]1 | 72%
3 | COc1ccc(COc2ccc(Cc3cnc(N)nc3N)cc2OC)cc1 | 120%
4 | O=S(=O)(c1cccc2cnccc12)N1CCCNCC1 | 36%
